PubChem BioAssay (NCI)
About 83,000 compounds went through this panel and 20% of them were active in at least one assay; those are over-represented in the sample as a whole.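 Treatment: one concentration, 48 hours, 96-well format. Scoring: percent growth, with anything below 10 considered active.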 Values without a mark were called inactive. Activity calls are given as the source filed them.

Assays:
Experiment in all cases: NCI-60 one-dose screen, 48 h (100 = growth as untreated, 0 = no growth, -100 = all killed)
SR leukemia = details: 10 µM unless noted
RPMI-8226 leukemia = details: 10 µM unless noted
OVCAR-8 ovarian = details: 10 µM unless noted
OVCAR-5 ovarian = details: 10 µM unless noted
OVCAR-4 ovarian = details: 10 µM unless noted
SK-OV-3 ovarian = details: 10 µM unless noted
IGROV1 ovarian = details: 10 µM unless noted
OVCAR-3 ovarian = details: 10 µM unless noted
HS 578T breast = details: 10 µM
NCI/ADR-RES ovarian = details: 10 µM unless noted
T-47D breast = details: 10 µM unless noted
BT-549 breast = details: 10 µM unless noted
MDA-MB-435 melanoma = details: 10 µM unless noted
SW-620 colon = details: 10 µM unless noted
MCF7 breast = details: 10 µM unless noted
HCT-116 colon = details: 10 µM unless noted
HCC-2998 colon = details: 10 µM
KM12 colon = details: 10 µM unless noted

SMILES | growth (SR leukemia) | growth (RPMI-8226 leukemia) | growth (OVCAR-8 ovarian) | growth (OVCAR-5 ovarian) | growth (OVCAR-4 ovarian) | growth (SK-OV-3 ovarian) | growth (IGROV1 ovarian) | growth (OVCAR-3 ovarian) | growth (HS 578T breast) | growth (NCI/ADR-RES ovarian) | growth (T-47D breast) | growth (BT-549 breast) | growth (MDA-MB-435 melanoma) | growth (SW-620 colon) | growth (MCF7 breast) | growth (HCT-116 colon) | growth (HCC-2998 colon) | growth (KM12 colon)
Cc1nn(-c2nc3ccccc3[nH]2)c2c1C(c1ccc(O)cc1)CC(=O)N2 (stereo not drawn) | 53.7% | 101% | 55.3% | 109% | 112% | 84.3% | 75.9% | 93.2% | 28.1% | 88.5% | 88.7% | 92.7% | 104% | 93.5% | 109% | 101% | 123% | 60.3%
Nc1ccc(S(=O)(=O)O)c2cc(S(=O)(=O)O)cc(O)c12 | 105% | 102% | 105% | 102% | 109% | 101% | 107% | 113% | 103% | 105% | 120% | 99% | 110% | 107% | 104% | 93.7% | 117% | 102%
COC(=O)[C@H](Cc1ccccc1)NC(=O)[C@@H](OC)[C@@H]1Cc2cc3cc(OC4CC(OC5CC(O)C(O)C(C)O5)C(O)C(C)O4)c(C)c(O)c3c(O)c2C(=O)[C@H]1OC1CC(OC2CC(OC3CC(C)(O)C(O)C(C)O3)C(O)C(C)O2)C(O)C(C)O1 (stereo partly drawn) | 7.89% (active) | -16.5% (active) | 7.42% (active) | 8.6% (active) | 1.44% (active) | 17% | 25.5% | 5.7% (active) | -16.7% (active) | 51.6% | 2.51% (active) | -62.4% (active) | -69.4% (active) | 6.79% (active) | 3.21% (active) | 1.85% (active) | -45.2% (active) | -5.45% (active)
CCN1/C(=C/C=C/c2n(-c3ccccc3)c3ccc(-c4nc5ccccc5s4)cc3[n+]2CC)N(c2ccccc2)c2ccc(-c3nc4ccccc4s3)cc21 | 15.5% | 8.29% (active) | 10.6% | 31.4% | 24.7% | -4.86% (active) | 14% | -0.0306% (active) | 28.2% | 52.3% | 5.56% (active) | -5.34% (active) | -41.1% (active) | 16.7% | 11.2% | 10.8% | 33.3% | 10.6%
COc1cc(-c2cc(-c3ccc(Nc4ccnc5cc(Cl)ccc45)cc3)nc(N3CCOCC3)n2)cc(OC)c1OC | -10.7% (active) | -5.21% (active) | 9.73% (active) | 55.5% | -48.3% (active) | 98.6% | 1.69% (active) | -47.7% (active) | 3.06% (active) | 9.9% (active) | 12.8% | 24.4% | -35% (active) | 1.68% (active) | 4.34% (active) | -63.3% (active) | 18.7% | 25.2%
CN(C)CCn1c(=O)c2c3cc4c(cc3n(CCN(C)C)c2c2ccc(Cl)cc21)OCO4 | -13.5% (active) | 44.7% | 31.7% | 81.4% | 61.3% | 41.3% | 38.4% | 83.5% | 84.7% | 31.4% | 57.2% | 63.6% | 70.7% | -14.7% (active) | 21.3% | -79.4% (active) | 81.7% | 45.1%
COc1ccc(C(=O)c2cc(OC)c(OC)c(OC)c2)cc1/C=C/C(=O)c1ccc(F)cc1 | 3.26% (active) | 23.3% | 53.3% | 1.82% (active) | 77.8% | 93.5% | 91.7% | 61.4% | 98% | 31.1% | 67.3% | 81.2% | 60.5% | 9.38% (active) | 19.6% | 1.33% (active) | 97.1% | 39.8%
CNC(=O)c1cc(Oc2cccc3nc(Nc4ccc(Cl)c(F)c4)ccc23)ccn1 | 62.2% | 99.5% | 48.9% | 79.7% | 8.11% (active) | 41.4% | 79.3% | 52.2% | 37.5% | 49.5% | 51.3% | 63.8% | 86.4% | 82% | 76.2% | 45.4% | 82.5% | 84.4%
COc1ccc2c(CCCC(c3ccccc3)c3ccccc3)c3[n+](cc2c1OC)CCc1cc2c(cc1-3)OCO2 | -35% (active) | -38.8% (active) | -47.6% (active) | 31.8% | -81.3% (active) | -13.4% (active) | 5.13% (active) | -74.6% (active) | -16.8% (active) | 71.7% | -15.6% (active) | -65.6% (active) | -90.7% (active) | 0.287% (active) | -3.37% (active) | -33.9% (active) | -81.9% (active) | -65% (active)
NC(=O)c1n[nH]n2c1nc(=O)c1c3c(sc12)CCCC3 | 101% | 94.2% | 101% | 111% | 118% | 105% | 104% | 107% | 110% | 106% | 96.2% | 98.3% | 117% | 100% | 92.3% | 104% | 104% | 104%
COC[C@@H](C)n1c(C2CCOCC2)nc2c1C1C=C(OC)C(c3c(C)noc3C)=CC1N=C2 (stereo partly drawn) | 31.1% | 10.4% | 57.1% | 70.3% | 42.8% | 39.6% | 39.4% | 28.9% | 35% | 43.4% | 44.6% | 62.6% | 41.6% | 72.1% | 15.5% | 53.4% | 52.7% | 43%
O=C(Nc1ccc(N=Nc2ccccc2)cc1)c1cccc2ccccc12 | 23.3% | 66.1% | 78.7% | 92.5% | 75.8% | 64.5% | 80.4% | 37.1% | 72.6% | 49.3% | 66.3% | 53.5% | -17.2% (active) | 40% | 42% | 36.1% | 78.5% | 47.7%
Cc1cc(N(CCNc2ccnc3cc(Cl)ccc23)Cc2ccc3c(c2)OCO3)nc(N2CCN(C)CC2)n1 | -33.4% (active) | -42.3% (active) | 20.3% | 97.2% | 36% | 67.4% | 51.7% | 26.5% | 34.4% | 40.9% | -36.9% (active) | 21.6% | -62.6% (active) | 2.88% (active) | 15.3% | 9.43% (active) | -30.8% (active) | 62.6%
O=C(Cc1ccccc1)Nc1nnc(NC2CCN(c3nnc(NC(=O)Cc4ccccc4)s3)CC2)s1 | 84.9% | 58.9% | 95.2% | 94.3% | 98.8% | 84% | 84.8% | 94.4% | 78.6% | 98.4% | 84% | 82% | 102% | 99.8% | 87.4% | 89.2% | 101% | 59.2%
O=C1/C(=C\c2cccc(OCCCCCOc3ccc(Cl)cc3)c2)N=C2SCCCN12 | 92.1% | 40.9% | 53% | 85.3% | 31.3% | 93.8% | 86.9% | 59.3% | 87% | 45.4% | 26.4% | 57.4% | 46.1% | 86.2% | 68.5% | 52.7% | 71% | 48.2%
Cc1cc(C(O)CN(C)C)cc2c1ccc1cc(C(C)C)ccc12 (stereo not drawn) | -19.6% (active) | -22.6% (active) | -46.5% (active) | 49.5% | -2.02% (active) | 83.7% | -64.4% (active) | 64.7% | -0.73% (active) | 59.8% | -33% (active) |  | -80.8% (active) | -89.8% (active) | -99.8% (active) | -100% (active) | -89.1% (active) | -95.5% (active)
CC(=O)OC(C(=O)c1ccccc1)c1ccccc1 (stereo not drawn) | 106% | 105% | 98% | 102% | 97.8% | 94.1% | 105% | 121% | 125% |  | 95.5% |  | 108% |  | 95.8% | 95.8% | 112% | 101%
Cc1ccc(N=C2CSc3nnc(-c4csc5c4CCCC5)n3N2)cc1 | 32.2% | 24.7% | 35.1% | 54.4% | 62.1% | 27.6% | 53.3% | -21.4% (active) | 38.8% | 1.16% (active) | 48.2% | 31.3% | -25.1% (active) |  | 21.4% | 13.9% | 30.3% | 24%
c1ccc2c(c1)CCN(NCCN1CCCC1)C2 | 103% | 95.5% | 101% | 94.7% | 106% | 84.6% | 96.3% | 99.9% | 85.6% | 96.1% | 91.4% | 99.8% |  | 94.8% | 96.5% | 85.6% | 95% | 100%
CC1(/C=N/NC(N)=S)NC(=O)NC1=O (stereo not drawn) | 94.8% | 104% | 97.7% | 102% | 109% | 86.9% | 111% | 109% | 97% | 111% | 79.5% | 105% | 107% |  | 94.8% | 98.4% | 118% | 104%
